VP16 counter = counter-screen for ROR gamma inhibitors: Gal4-VP16 reporter; hit rate 3.5% among 310,000; Drosophila S2 Gal4-VP16 UAS-luciferase, luminescence, 20 h; Potency, µM (titrated, usually from 53.6 µM), for inactives: at the highest dose activity, negative = inhibition, usual class: inhibitors;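 further: Gal4-VP16 expression switched on by copper sulfate through the metallothionein promoter; potency means the concentration at half of the fitted maximal effect; on the % scale 0 is the no-effect control and ±100 the full control effect; nearly all actives have a fitted effect of over 50% in size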
TRPV1 agonist = activates the human vanilloid receptor TRPV1; TRPV1-expressing cells, Fluo-8 calcium influx, agonist mode; Q8NER1; activation, % at 8.33 µM; hit rate 0.19% among 320,000; in the data active means activation above about 80%; inconclusive means between about 30% and that limit; further: 0% is about no effect
Target sequence (Q8NER1 whole entry, looked up): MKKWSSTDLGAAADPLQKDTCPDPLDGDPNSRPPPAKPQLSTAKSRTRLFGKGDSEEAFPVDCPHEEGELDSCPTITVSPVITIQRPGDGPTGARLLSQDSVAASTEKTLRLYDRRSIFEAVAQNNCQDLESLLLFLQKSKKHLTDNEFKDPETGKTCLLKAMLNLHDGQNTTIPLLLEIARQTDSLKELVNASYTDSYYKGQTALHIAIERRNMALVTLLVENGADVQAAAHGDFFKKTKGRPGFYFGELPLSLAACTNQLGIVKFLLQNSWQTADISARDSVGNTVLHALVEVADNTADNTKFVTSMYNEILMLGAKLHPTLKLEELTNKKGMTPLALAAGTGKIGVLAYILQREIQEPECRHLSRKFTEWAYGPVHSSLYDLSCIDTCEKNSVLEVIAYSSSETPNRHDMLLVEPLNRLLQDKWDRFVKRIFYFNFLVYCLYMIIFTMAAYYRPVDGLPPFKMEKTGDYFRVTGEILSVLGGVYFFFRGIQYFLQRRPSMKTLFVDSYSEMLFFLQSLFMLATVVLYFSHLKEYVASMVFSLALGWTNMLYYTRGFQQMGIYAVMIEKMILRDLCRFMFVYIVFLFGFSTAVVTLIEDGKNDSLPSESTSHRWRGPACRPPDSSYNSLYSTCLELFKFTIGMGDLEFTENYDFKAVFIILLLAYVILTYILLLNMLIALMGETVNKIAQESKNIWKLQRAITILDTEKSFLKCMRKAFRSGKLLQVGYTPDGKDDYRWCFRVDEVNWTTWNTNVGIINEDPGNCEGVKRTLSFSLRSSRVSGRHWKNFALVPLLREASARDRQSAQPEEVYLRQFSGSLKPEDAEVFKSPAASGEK
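TRPV1-expressing cells were cultured overnight at 35.5C and loaded with Fluo-8 calcium dye for 40 to 90 min at room temperature. After a 10 s baseline, compound was added and calcium influx was read kinetically for 3 min (ex 480/em 520 nm).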
uPA surface inh = inhibitors of cell surface uPA generation; cell surface uPA generation assay, qHTS; Potency, µM (highest dose often 38.3 µM), for inactives: at the top dose activity change, negative = inhibition, most hits filed as inhibitors; hit rate 0.31% among 330,000; AID 540303; active means well fitted inhibition curve with a large enough effect; inconclusive means small, poorly fitted or top-dose-only effect; inactive means no such curve, though single readings can be large or run the other way; tested in mouse RAW 264.7 cells; further: potency means the concentration at half of the fitted maximal effect; on the % scale 0 is the no-effect control and ±100 the full control effect; nearly all actives have a fitted effect of over 55% in size
TRPV1 PAM = enhances activation of the human vanilloid receptor TRPV1; potentiation, % at 8.33 µM; Q8NER1; TRPV1-expressing cells, Fluo-8 calcium influx, capsaicin EC20 potentiation; hit rate 0.02% among 320,000; in the data active means potentiation above about 80%; inconclusive means between about 30% and that limit; further: 0% is about no effect
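TRPV1-expressing cells were cultured overnight at 35.5C and loaded with Fluo-8 calcium dye for 40 to 90 min at room temperature. After a 10 s baseline, compound was added and calcium influx was read kinetically for 3 min (ex 480/em 520 nm).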
RORgamma inh = inhibitors of mouse ROR gamma transcriptional activity; P51450; Drosophila S2 Gal4-RORgamma UAS-luciferase reporter, 20 h; Potency, µM (series often up to 53.6 µM), without a hit: at the highest dose activity change, negative = inhibition, most hits filed as inhibitors; hit rate 5.4% among 310,000; AID 2551; further: potency means the concentration at half of the fitted maximal effect; on the % scale 0 is the no-effect control and ±100 the full control effect; nearly all actives have a fitted effect of over 60% in size
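Drosophila Schneider cells stably carrying a metallothionein-driven Gal4 DBD–ROR gamma fusion and a UAS-Photinus luciferase reporter were exposed to compound for 1 hr, then induced with copper sulfate (700 uM final) for 20 hr at ambient temperature before luminescence reading.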
An asterisk follows results filed as active; ? = inconclusive; . = no result given; [ ] = dose if it differs, or a comment. Compounds with a hit are over-represented: about 5.8% of the library has one in this group of screens. Unless noted, the call rests on the fitted dose curve; in most records, active means well fitted curve in the direction sought with a large enough effect; inconclusive means small, poorly fitted or top-dose-only effect, or another doubt; inactive means no such curve, though single readings can be large; an effect the other way counts as inactive or inconclusive.

SMILES	VP16 counter	TRPV1 agonist	uPA surface inh	TRPV1 PAM	RORgamma inh
O=C(Nc1ccc(N2CCCCCC2)cc1)c1cccc(S(=O)(=O)N2CCOCC2)c1	.	87*	-6%	-2	.
CCCCN(CC)C(=O)c1ccc(Cl)c(Cl)c1	6%	-12	3%	9	19%
C=CCC1(c2ccccc2)Oc2ccccc2-c2nc3cc(Cl)c(Cl)cc3nc21 (configuration not stated)	?	.	.	.	-24%[10 µM]
Cc1cccc(C(=O)NCc2nnc3c4ccccc4c(-c4ccccc4)nn23)c1	-1%	5	2%	2	-28%
COc1ccc(C2=Nn3c(nnc3-c3ccc(OC)c(OC)c3)SC2)c(OC)c1	-2%	.	.	.	12%
CC(C)c1nnc(NC(=O)CC(=O)Nc2ccccc2C(=O)O)s1	?	-3	1%	-2	11µM*
COc1ccccc1-c1cncnc1Nc1ccccc1	5%	.	.	.	-22%
Cc1cc(-c2ccc(C(C)C)c(S(=O)(=O)N3CCN(c4ccccn4)CC3)c2)on1	3%	?	0.89µM*	6	1%
COc1cccc(NC(=O)c2cnn(-c3ccccc3)c2C)c1	?	12	10µM*	-10	?
Cc1ccc(-c2nc(-c3ccncc3)no2)cc1Cl	-2%	0	2%	-4	-25%
CCCCC1=CC2=C(OC(C)=O)C(=O)C(C)(OC(=O)c3ccco3)C(=O)C2=CO1 (configuration not stated)	2%	.	.	.	-2%
Cc1oc(-c2ccoc2)nc1CN(CC1CCC(=O)N1)C(C)C (configuration not stated)	-5%	-1	-1%	-12	-11%
CCC(C)(C)C1CCC(=NNc2nc3ccccc3[nH]2)CC1 (configuration not stated)	?	?	-10%	-8	11µM*
CCCOc1ccc(S(=O)(=O)NCCCN2CCOCC2)c2ccccc12	-27%	10	-6%	-7	10µM*
CCCCN(C)CCNC(=O)CN1C(=O)CSc2ccc(S(=O)(=O)N3CCCCC3)cc21	-5%	7	0%	-3	-2%
COCCCNC(=S)Nc1cc2oc3ccccc3c2cc1OC	7.1µM*	6	-14%	-2	5.6µM*
COc1ccccc1N1CCN(C(c2ccc(Cl)cc2)c2nnnn2C(C)(C)C)CC1 (configuration not stated)	22µM*	5	0%	0	-123%
COc1ccc(C(=O)Cn2cnc3ccccc3c2=O)c(OC)c1	8.9µM*	0	13%	?	4.5µM*
Cc1ccc2nc(-c3ccc(NS(=O)(=O)c4ccc(F)cc4)cc3)sc2c1	.	1	4%	7	.
O=C(Nc1nnc(-c2ccc(Cl)cc2)o1)c1nc2ccccc2s1	4.5µM*	21	4%	0	4.5µM*
CS(=O)(=O)Nc1ccc(C2=NN(C(=O)c3cccc(F)c3)C(c3cccs3)C2)cc1 (configuration not stated)	-5%	-1	10%	9	-26%
COc1cccc(Nc2nc(CN3CCOCC3)nc3sc4c(c23)CCCC4)c1	?	?	1%	-22	10µM*
Cc1nnc(NC(=O)c2ccc3c(c2)OCO3)s1	-16%	0	-8%	11	-43%
Cc1cn(C2CC3OCC(NC(=O)C4CCCN4C(=O)OC(C)(C)C)C3O2)c(=O)[nH]c1=O (configuration not stated)	1%	.	.	.	0%
Cc1ccc(CNc2ncnc3ccc(-c4c(C)noc4C)cc23)o1	-6%	.	.	.	-27%
SMILES	VP16 counter	TRPV1 agonist	uPA surface inh	TRPV1 PAM	RORgamma inh
O=C(Nc1ccccc1)O/N=C/c1ccc(F)cc1	?	8	7.1µM*	?	10µM*
CC(=O)c1sc(N/N=C\c2ccccc2O)nc1C	4µM*	3	-5%	3	1.4µM*
CN(C)c1ccc(/C=C(\C#N)c2ccccn2)cc1	7.9µM*	-5	-15%	11	7.1µM*
Cc1cccc(NC(=S)N/N=C2\CC(C)(C)Oc3ccc(O)cc32)c1	3.2µM*	-2	3%	6	4.5µM*
O=C(N/N=C/c1ccco1)C1CC1(c1ccccc1)c1ccccc1 (configuration not stated)	?	3	27%	?	0.35µM*
Cc1c(C(=O)NC2CCCCC2)sc2nc3ccc(N)cc3n12	-10%	.	.	.	?
O=C(Nc1ccc(Cl)c([N+](=O)[O-])c1)c1ccc(NCCCN2CCOCC2)c([N+](=O)[O-])c1	?	5	.	-14	5µM*
Cc1cc(Cl)n2nc(C)c(-c3ccc(Cl)cc3)c2n1	-20%	-1	10%	0	?
S=C(NCc1ccccc1)N1CCn2cccc2C1c1cccnc1 (configuration not stated)	-16%	24	2%	-12	17%
CN(C)c1ccc(C(=S)Nc2ccccc2)cc1	?	?	-11%	-4	13µM*
COc1cc(OC)cc(-c2nnc(NC(=O)Cc3ccc(F)cc3)o2)c1	0.63µM*	12	?	12	0.71µM*
COc1ccc(C)cc1Cn1c(S(C)(=O)=O)nc2ccccc21	-6%	0	11%	-9	-21%
CCOc1ccc(C(=O)Nc2ncn[nH]2)cc1	0%	-3	-4%	-5	-27%
O=C(N/N=C/c1ccc(OCC(=O)N2CCOCC2)cc1)c1ccccc1Cl	7%	1	-2%	1	5%
CCNc1nc(NCC)nc(N(CC)C(N)=S)n1	?	4	-9%	9	5µM*
CC(C)Cn1c(N)c(C(=O)CSc2ccc3c(c2)OCCO3)c(=O)n(C)c1=O	11µM*	-2	-2%	2	?
CC(C)c1ccc(/C=C2\NC(=S)N(Cc3cccnc3)C2=O)cc1	-21%	1	3%	4	7.9µM*
O=[N+]([O-])c1ccccc1S(=O)(=O)NCCSc1ccccc1	13%	3	-3%	-2	27%
COc1ccc(NC(=O)c2ccc3c(=O)n(-c4ccc(OC)cc4OC)c(=S)[nH]c3c2)c(OC)c1	8.9µM*	-3	0%	12	2.8µM*
CCCCCC(=O)NC(=S)Nc1ccc(Cl)cn1	7.9µM*	-2	-8%	-15	7.1µM*
NC(=S)N/N=C/c1ccccc1	20µM*	0	-4%	-4	16µM*
COc1cc2ccccc2nn1	-6%	1	-1%	1	0%
COc1ccc2[nH]c3c(C)c4ccncc4c(C)c3c2c1	4.5µM*	-2	1.8µM*	15	3.2µM*
COc1cccc(-n2cc(-c3ccc(F)cc3)[nH]c2=S)c1	?	-1	-9%	-24	1.3µM*
CC(=O)Nc1ccc(CNc2ncnc3ccc(-c4c(C)noc4C)cc23)cc1	-34%	15	?	-9	15%
O=C(COC(=O)c1ccc(NS(=O)(=O)c2cccs2)cc1)NCc1ccco1	1%	4	-16%	7	22µM*

Assay outcomes deposited in PubChem BioAssay by National Center for Advancing Translational Sciences (NCATS).
